Measured values: PubChem BioAssay AID504727 (Broad Institute, 2011)
Active and inactive are the calls of the source.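 Rule for the calls: active = fitted half-maximal concentration AC50 at or below ten times the highest valid tested dose, with signal falling as DNA is displaced (actives reach about 34 µM in these data); inconclusive = flat fit at moderate signal loss, or poor fit quality; inactive = the rest, including signal rising instead of falling.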

Test: acridine orange-DNA binding displacement – biochemical, fluorescence polarization, cherry-picked samples, set 2, artefact control for KSHV LANA DNA-binding inhibitor project, dose response (AID 504727)
Conditions: series mostly up to 35 µM

SMILES | AC50
CCc1nnc(NC(=O)c2cccc(S(=O)(=O)N(C)c3ccccc3)c2)s1 | inactive
Cc1ccc2c(c1)nnn2C1CCN(C(=O)c2cccs2)CC1 | inactive
COc1cc2c(cc1OC)-c1cc3ccc4c(c3c[n+]1CC2)OCO4 | 32.2 µM (active)
Cc1ccc(C)c(N2CCN(C(=O)c3cc4ccccn4n3)CC2)c1 | inactive
O=C(NCc1cccnc1)C(=O)C1C(=O)Nc2ccccc21 (configuration not stated) | inactive
CCOC(=O)[C@H]1[C@H]2COc3cc(OC)ccc3[C@@H]2N2C(=O)CN(Cc3ccc(OC)cc3)C(=O)[C@@]12C | inactive
O=C(O)c1ccc(NS(=O)(=O)c2ccc3c(c2)C2C=CCC2C(c2ccccc2F)N3)cc1 (configuration not stated) | inactive
COc1ccc2ccccc2c1C(O)c1nccn1C (configuration not stated) | 4.01 µM (active)
COc1c2c(nc3occc13)C(CCC(C)(C)O)(OC)C(O)CC2 (configuration not stated) | inactive
CC(C)[C@H](NC(=O)c1ccccc1F)C(=O)NC1CCCCCCC1 | inactive
O=S(=O)(O)c1cc(O)c(N=Nc2ccc(O)cc2O)c2ccccc12 | inactive
O=c1ccc2c(-c3ccccc3S(=O)(=O)O)c3ccc(O)c(O)c3oc-2c1O | inactive
O=S(=O)(NCc1cccnc1)c1ccc(Cl)s1 | inactive
Cc1cc(C)n(CC(=O)NNC(=O)CC(C)c2ccccc2)n1 (configuration not stated) | inactive
COc1ccc(Br)cc1CNC(=O)CCCc1cn(C)c2ccccc12 | inactive
COc1ccc(-c2cc(C(F)(F)F)n3ncc(C(=O)N4CCCCC4c4cccnc4)c3n2)cc1 (configuration not stated) | inactive
Cc1[nH][nH]c(=O)c1C(c1ccc(-c2ccc(Cl)c(C(=O)O)c2)o1)c1c(C)[nH][nH]c1=O | inactive
